Some test systems named below: NCI-H23 lung; NCI-H226 lung; NCI-H322M lung; HOP-62 NSCLC; NCI-H460 lung; HOP-92 NSCLC; NCI-H522 lung; A549/ATCC NSCLC; 786-0 renal; COLO 205 colon.
What all share (assay): NCI-60 one-dose screen, 48 h (100 = growth as untreated, 0 = no growth, -100 = all killed)
What all share (details): 10 µM unless noted

In PubChem BioAssay (NCI) one finds growth data, which are given here for 14 compounds.

The structures appear in SMILES notation. About 83,000 compounds went through this panel and 20% of them were active in at least one assay; those are over-represented in the sample as a whole.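 For each line, cells grew in 96-well plates with the test compound present at a single concentration for 48 hours.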 Values without a mark were called inactive. Calls of active or inactive are those of the source. Rule for the calls: active = growth percent below 10; inactive = the rest.

Consider `CC(=O)c1cc2c(N)c(C(=O)Nc3ccccc3)sc2nc1C`, for which the growth with NCI-H23 lung was 91.5%; with NCI-H226 lung it was 92%; in the assay with NCI-H322M lung, 50.8%; in the assay with HOP-62 NSCLC it was 75.1%; in the assay on NCI-H460 lung, 15.9%; in the assay with HOP-92 NSCLC, 57.6%. Moreover, the growth is 66.5% in the assay on NCI-H522 lung, 28.4% with A549/ATCC NSCLC, 77.2% in the assay on 786-0 renal and 4.95% (active) with COLO 205 colon.

For `Cc1ccccc1COc1ccc(-c2ccnn2-c2ccc(Cl)cc2)cc1`, the growth is 76.6% in the assay with NCI-H23 lung; 70.3% in the assay with NCI-H226 lung; 96.9% with NCI-H322M lung; 49.3% in the assay on HOP-62 NSCLC; 58.3% in the assay on NCI-H460 lung; 74.2% with HOP-92 NSCLC. The growth is 29.1% with NCI-H522 lung, 49.6% in the assay with A549/ATCC NSCLC, 82.8% in the assay with 786-0 renal and 71.2% in the assay with COLO 205 colon.

Regarding `Cc1oc(-c2ccc(Cl)cc2Cl)cc1C(=O)Nc1nccs1`, the growth is 87.4% with NCI-H23 lung; 62.6% with NCI-H226 lung; 91.1% in the assay on NCI-H322M lung; 85.4% with HOP-62 NSCLC; 60.7% in the assay with NCI-H460 lung; 110% with HOP-92 NSCLC. The growth with NCI-H522 lung is 89.7%; in the assay on A549/ATCC NSCLC it was 51.8%; in the assay with 786-0 renal, 90.7%; in the assay with COLO 205 colon, 87.9%.

Regarding `C=CCSSC1N=CNc2nc[nH]c21` (centres undefined), the growth in the assay on NCI-H23 lung is 54.6%; in the assay with NCI-H226 lung, 73%; in the assay on NCI-H322M lung, 42.8%; in the assay with HOP-62 NSCLC it was 1.1% (active); in the assay with NCI-H460 lung it was 52.5%; in the assay with HOP-92 NSCLC it was 30.8%. Also, the growth in the assay on NCI-H522 lung was 0.803% (active); in the assay on A549/ATCC NSCLC it was 95.1%; in the assay on 786-0 renal, 13.9%; with COLO 205 colon it was 34.9%.

For `COc1cc(-c2nn(-c3ccc(C)cc3)cc2C(=O)O)ccc1O`, the growth was 89.1% with NCI-H23 lung; 102% with NCI-H226 lung; 96.7% in the assay with NCI-H322M lung; 88.2% in the assay with HOP-62 NSCLC; 104% in the assay with NCI-H460 lung; 97.7% in the assay on HOP-92 NSCLC. The growth in the assay on NCI-H522 lung was 79.5%; with A549/ATCC NSCLC, 107%; in the assay with 786-0 renal, 101%; with COLO 205 colon it was 112%.

Take `Cc1cc(Nc2ccc(C)c(Cl)c2)n2nc(C(F)(F)F)nc2n1`: the growth in the assay with NCI-H23 lung was 63.6%; with NCI-H226 lung, 21.3%; in the assay with NCI-H322M lung, 93.3%; with HOP-62 NSCLC, -17.2% (active); in the assay on NCI-H460 lung, 69%; in the assay on HOP-92 NSCLC, -9.25% (active). Further, the growth was 36.2% in the assay on NCI-H522 lung, 42.5% with A549/ATCC NSCLC, -46.2% (active) in the assay on 786-0 renal and 38.3% with COLO 205 colon.

For the compound `COc1ccc(Nc2cc(C)nc(N3CCN(c4ccnc5cc(Cl)ccc45)CC3)n2)cc1`, the growth in the assay with NCI-H23 lung is 41.2%; with NCI-H226 lung it was 60.6%; in the assay with NCI-H322M lung, 26.9%; with HOP-62 NSCLC, 36.7%; with NCI-H460 lung, 18.5%; with HOP-92 NSCLC it was 25.3%. The growth in the assay with NCI-H522 lung is 38%; with A549/ATCC NSCLC it was 26.3%; with 786-0 renal, 29.1%; with COLO 205 colon, 8.4% (active).

As for `CC(C)(C)CC(C)(C)c1ccc(OCCOCC[N+](C)(C)Cc2ccccc2)cc1`, the growth is 2.23% (active) in the assay with NCI-H23 lung; 31.6% in the assay on NCI-H226 lung; 47.7% in the assay with NCI-H322M lung; -56.7% (active) in the assay with HOP-62 NSCLC; 1.33% (active) with NCI-H460 lung; -58.7% (active) with HOP-92 NSCLC. In addition, the growth was -44.9% (active) with NCI-H522 lung, 25.5% with A549/ATCC NSCLC and -86.5% (active) in the assay with COLO 205 colon.

For the compound `C=C1c2nc3ccccc3n2C=C(c2cccc(Cl)c2)N1Cc1ccc(OC)cc1`, the growth is 29.4% with NCI-H23 lung; 94.1% in the assay with NCI-H226 lung; 44.6% in the assay with NCI-H322M lung; 41.2% in the assay on HOP-62 NSCLC; 4.58% (active) in the assay with NCI-H460 lung; 77.9% with HOP-92 NSCLC. The growth is -10.9% (active) in the assay on NCI-H522 lung, 14.3% with A549/ATCC NSCLC, 35.5% in the assay with 786-0 renal and 95% in the assay on COLO 205 colon.

Consider `COc1ccc(NC(=O)c2ccc(/C=C/C(=O)c3ncc[nH]3)cc2)cc1`, for which the growth with NCI-H23 lung is 64.7%; with NCI-H226 lung it was 96.5%; in the assay with NCI-H322M lung, 85.4%; with HOP-62 NSCLC it was 79.1%; with NCI-H460 lung it was 64%; in the assay with HOP-92 NSCLC it was 104%. In addition, the growth is 51.4% with NCI-H522 lung, 81.5% with A549/ATCC NSCLC, 67.1% with 786-0 renal and 72.4% in the assay on COLO 205 colon.

For the compound `O=C1c2cc3c(cc2-c2c1c1cc(F)c(F)cc1c(=O)n2CCCn1ccnc1)OCO3`, the growth in the assay on NCI-H23 lung is -11.2% (active); with NCI-H226 lung, -59.4% (active); in the assay on NCI-H322M lung it was 14.5%; with HOP-62 NSCLC, 1.96% (active); in the assay on NCI-H460 lung, -26% (active); in the assay on HOP-92 NSCLC, -7.1% (active). Further, the growth in the assay with NCI-H522 lung is -26.9% (active); in the assay with A549/ATCC NSCLC, -93.5% (active); with 786-0 renal it was 8.02% (active); with COLO 205 colon, -4.37% (active).

Consider `CCCCn1c(-c2ccc(C(=O)O/N=C(\N)c3ccc4c(c3)OCO4)cc2)nc(-c2ccccc2)c1-c1ccccc1`, for which the growth was 35.3% in the assay on NCI-H23 lung; 49.9% in the assay with NCI-H226 lung; 66.6% with NCI-H322M lung; 79.7% in the assay on HOP-62 NSCLC; 0.397% (active) with NCI-H460 lung; 17.4% in the assay on HOP-92 NSCLC. For the same compound, the growth with NCI-H522 lung is -37.1% (active); in the assay on A549/ATCC NSCLC, 15.7%; in the assay with 786-0 renal, 41.9%; in the assay with COLO 205 colon, 57.5%.

On to `CCCCC(=O)OCC1OC(n2cnc3c(=S)nc[nH]c32)C(OC(=O)CCCC)C1OC(=O)CCCC` (centres undefined), for which the growth is 27.5% in the assay with NCI-H23 lung; 31.4% in the assay on NCI-H226 lung; 36.4% in the assay on NCI-H322M lung; 25.4% in the assay with HOP-62 NSCLC; 30.3% in the assay with NCI-H460 lung; 20.2% in the assay on HOP-92 NSCLC. Further, the growth in the assay on NCI-H522 lung is 34.5%; in the assay on A549/ATCC NSCLC it was 39.8%; with 786-0 renal, 20.5%; in the assay with COLO 205 colon, 38.8%.

With `O=C(N=Nc1c(O)[nH]c2ccccc12)c1cc(-c2ccccc2)on1`, the growth in the assay on NCI-H23 lung was 95.8%; with NCI-H226 lung it was 96.8%; in the assay on NCI-H322M lung, 111%; in the assay with HOP-62 NSCLC it was 102%; with NCI-H460 lung, 102%; in the assay with HOP-92 NSCLC, 96.2%. In addition, the growth in the assay on NCI-H522 lung is 90.7%; in the assay on A549/ATCC NSCLC, 107%; with 786-0 renal it was 104%; with COLO 205 colon, 122%.
